Reference: ChEMBL document CHEMBL4513216, “Probing the Open Global Health Chemical Diversity Library for Multistage-Active Starting Points for Next-Generation Antimalarials” (ACS Infect Dis, 2020)
Among all 69,000 compounds or so, about 8,600 (12%) showed an effect of 50% or more. The entries come from a sample that favours strong results as a whole.

tested on: Plasmodium berghei; assay: Screen against P. berghei liver stage (PbLuc), transformed with Luciferase, at 10uM; format: functional, HepG2; conditions: tested at 10 uM

SMILES | INHIBITION [%]
N[C@H]1CCCN(S(=O)(=O)c2ccc(C(=O)NCC(F)F)cc2)C1 | 66.1
Cc1cc(NCC2CCN(c3ccccc3)C2)n2ncnc2n1 (stereo unspecified) | 78.9
COCCN1C(=O)CC[C@@H]2[C@H]1CCN2C(=O)N(C)C | -37.8
O=C(c1cccnc1Oc1ccc(Cl)cc1)N1CC[C@@H](O)C1 | 11.5
O=C(C1=CCCCC1)N1CCC2(CC1)COC(COc1ccccn1)C2 (stereo unspecified) | 3.41
OCc1ccc(-c2c(-c3ccccc3)ncn2CCN2CCOCC2)o1 | 53.3
CO[C@@H]1CN(c2ccccc2)S(=O)(=O)[C@@]12CCN(C)C2 | 32.1
CCN(CC1CCOC1)C(=O)Nc1ccc(N2CCOCC2)nc1 (stereo unspecified) | 36.05
COc1ncc(C(F)(F)F)c(C(=O)O)c1Cl | 24.2
CCC1CCCCCN1C(=O)c1ccc(N2CCC(O)CC2)cc1 (stereo unspecified) | -45.2
CCCS(=O)(=O)N1Cc2nccn2CC(CN2CCCC2)C1 (stereo unspecified) | 30.3
CCN1C(=O)[C@]2(CC[C@@H]3CN(C(=O)Nc4ccc(F)cc4)C[C@@H]32)N=C1C | 22.2
O=C(O)c1csc(NCCc2ccccc2)n1 | 34.2
CSCc1ccc(N(C)CC2CCCN(C(C)C)C2)nc1 (stereo unspecified) | -43.1
Cc1nc(NC(=O)CNC(=O)c2c(F)cccc2Cl)n[nH]1 | -8.69
O=C(N[C@@H]1CCN(Cc2cc3ccccc3s2)C[C@H]1O)c1cccnc1 | 22
Cn1cc(C(=O)CC2CCCN2C(=O)c2coc3ccccc23)cn1 (stereo unspecified) | 3.15
CNC(=O)CS(=O)(=O)C1CCN(S(=O)(=O)c2ccccc2Cl)CC1 | 25.8
c1ccc(-c2nc(CN3CCCC(Cn4cncn4)C3)cs2)cc1 (stereo unspecified) | -7.35
O=C(CSCC1CC1)N1CCc2[nH]nc(COc3ccccc3)c2C1 | 11.9
OC1COCCN(Cc2cc(-c3ccccc3OC(F)(F)F)no2)C1 (stereo unspecified) | -26.1
O=C(CCc1ccco1)NS(=O)(=O)N1CCOc2ccccc21 | 25.2
CSCC(=O)N1CCC2(CC1)c1ccccc1CC2O (stereo unspecified) | 65.1
COc1cc(C)ccc1OCCC(=O)N1CCC(C(N)=O)C1 (stereo unspecified) | -24.9

SMILES | INHIBITION [%]
C/N=C1/c2cc3cc(OC)ccc3n2CCN1Cc1ccccc1 | 67.6
c1cnc(N2CCC3(CCN(CC4CCOC4)C3)CC2)nc1 (stereo unspecified) | 34.7
N#Cc1ccccc1OCCN1CCN(C(=O)C2CCCC2)CC1 | 65.6
Cc1cc(C2CCCCCN2Cc2cn(C)nc2C)no1 (stereo unspecified) | 6.32
Cc1noc(C)c1CN1CCC2(CC1)NC(=O)CC2c1ccccc1 (stereo unspecified) | 65.7
COCCN1CCC2(CC1)CN(C(=O)c1ccccc1)CCO2 | 39.5
COc1cc(N2CCC3(CCN(Cc4nccs4)CC3)C2)ncn1 | 91.9
c1coc(-c2nc(CNC3CCC4(CCNCC4)CC3)no2)c1 | 33.1
O=C(NCC1(O)COCCN(Cc2cccc(O)c2)C1)c1cscn1 (stereo unspecified) | -19.7
O=C(CN1CCC[C@H]1C(=O)O)NCCOc1cccc(Cl)c1 | 16.1
COc1ccccc1OC1(C(=O)O)CCN(c2nccnc2C)CC1 | 8.47
COc1cccc([C@H]2CN(C(C)=O)[C@@H]3CCN(Cc4ccsc4)C[C@H]23)c1 | 63.4
CC(CNCc1ccc(Cl)c(Cl)c1)Oc1ccccn1 (stereo unspecified) | -41.8
O=C1CC2(CCCCN2CC2CC2)CN1c1ccccc1 (stereo unspecified) | -31.4
Cn1cnnc1C1CCCN(C(=O)COc2ccccc2Cl)C1 (stereo unspecified) | -37.7
CN1CC(=O)N(c2ccccc2)CC12CCN(CC1CCOCC1)C2 (stereo unspecified) | -11.2
O=C(N1CCC(Oc2ccncc2)CC1)C1(c2ccc(F)cc2)CC1 | 34.1
CN(C)C(=O)CN1C[C@H]2CC[C@@H](C1)N(Cc1ccccc1OCCO)C2 | 59.7
Cc1ccc(OCC(O)CN(C)CC(=O)Nc2cc(C)on2)c(C)c1 (stereo unspecified) | 77.9
CCn1nccc1CNc1[nH]cnc2nc(C)nc1-2 | 26.4
CCc1ccc(CNC(=O)N2CCN(Cc3cc(C)on3)CC2)s1 | 7.12
COc1cccc(CNCCc2cccc(C(N)=O)c2)c1 | -0.758
Cc1noc(C)c1C(=O)Nc1ccc2ncn(CC(C)C)c(=O)c2c1 | 29.9
CC(=O)N1CCCC2(C1)CN(C(=O)c1ccncc1)CCO2 (stereo unspecified) | 27.6

SMILES | INHIBITION [%]
CC(C)NC(=O)c1sccc1N(C)S(=O)(=O)c1ccc(Cl)cc1 | 0
CCCN(Cc1ccccc1O)C(=O)Nc1cnn(CCOC)c1 | 59.7
COc1ccnc(N2CCN(Cc3ncc(-c4ccccc4)o3)CC2)n1 | 56
Cc1noc(C2(C)CCCN(C(=O)c3cccnc3)C2)n1 (stereo unspecified) | 25.6
CN1CC(=O)N(c2cccnc2)CC12CCN(C(=O)c1cccnc1)C2 (stereo unspecified) | -13.3
O=c1[nH]c(-c2ccncc2)ncc1-c1ccnc(NC2CCCCC2)n1 | 1.11
O=S(=O)(NCc1ccccc1)Nc1cccc(Cn2cncn2)c1 | 47.2
CCc1cc(N(C)Cc2ccncn2)n2nccc2n1 | 10.4
N#Cc1ccc(CN2CC3(CCCCN3c3cccnc3)CC2=O)cc1 (stereo unspecified) | 57.1
Cn1cc(Cl)cc1C(=O)N1CCN(CCc2cccs2)CC1 | 23.73
O=C(CCn1cccn1)N1CCSCC1 | 4.55
NC(=O)C1CCN(C(=O)CCCc2nnc(-c3ccccc3)o2)CC1 | 33.7
CC(C)Nc1ncnc2c1CCN(C(=O)Cc1cccs1)CC2 | 21.8
Cc1csc(CN2CC[C@H]3O[C@H](C(=O)Nc4cccnc4)CC[C@H]32)n1 | 81.5
CN1CCN(CCO)C(=O)C12CCN(Cc1ccsc1)CC2 | 18.2
CNC(=O)c1cc2c(nc1NCC(C)C)CCN(c1ccncn1)CC2 | -38.7
Cc1nc(C2(O)CCCNCC2)sc1CCOc1ccc(F)cc1 (stereo unspecified) | 47.2
CN(C)S(=O)(=O)NCC(Cc1cccc(F)c1)N1CCNC1=O (stereo unspecified) | -15.3
O=C(C1=CCCCC1)N1CCO[C@H]2[C@H](Oc3ccccn3)CC[C@@H]21 | 27.6
COc1ccccc1CNC(=O)c1[nH]ncc1Cl | 46.6
CC(C)NCc1nc(-c2ccc3c(c2)OCO3)c[nH]1 | -40.5
CN1CCc2c(C#N)c(NCc3cccnc3)n3cnnc3c2C1 | 53.2
c1coc(CN2CCc3ncnc(C4CCOC4)c3CC2)c1 (stereo unspecified) | 79.6
COCCN1CCC(CNC(=O)Nc2ccc(-c3ccccc3)cc2)C1 (stereo unspecified) | 42.5

SMILES | INHIBITION [%]
Cc1ccc2nc(CN(C)Cc3n[nH]c4c3CCCCC4)[nH]c2c1C | 69.6
COc1cc(CN2CCn3c(CO)nnc3C2)ccc1OC(C)C | 35.2
Cc1ccc(CC(=O)N2CCC(Nc3cccnn3)CC2)s1 | -58.0025
Cc1csc(NC(=O)C2CSCCC(=O)N2)n1 (stereo unspecified) | 24.5
Fc1cnc(N2CCCn3c(nnc3Cn3cccc3)C2)nc1 | -23.4
COc1ccccc1C1CNCCN1C(=O)c1ccc(F)cc1 (stereo unspecified) | 15.5
OC1(CN2CCC(Cc3ncccn3)CC2)CCCCC1 | 14.6
CCc1noc(CN2CCN(Cc3cccs3)CC2)n1 | 3.73
CN(Cc1noc(C2CC2)n1)C1CCN(Cc2ncc[nH]2)C1 (stereo unspecified) | 3.1
O=C(N1CCOCC1)N1CCCC(c2ncncc2-c2ccncc2)C1 (stereo unspecified) | 5.11
Cn1cc(N2CC3(CCN(Cc4cccs4)CC3)OCC2=O)cn1 | -34.9
COCC1CCCCN1C(=O)c1cc(Cn2ccc3ccccc32)[nH]n1 (stereo unspecified) | -14.9
NC(=O)C1CCN(C(=O)c2cccc(OCc3cscn3)c2)CC1 | 17.8
Cc1ccc(C)n1-c1c(C(=O)NCC(C)Cn2cccn2)cnn1C (stereo unspecified) | 5.36
CN1CCCN(CC(=O)N2CCc3[nH]c(-c4ccccc4)nc3C2)CC1 | 17.6
Cc1cc(NC(=O)NCCCSc2nncn2C)no1 | 15
O=C(NCCc1c[nH]c2ccccc12)C1CCC(Cn2cnnn2)CC1 (stereo unspecified) | -65.9
COc1ccc(CNCCc2cc(F)cc3c2OCOC3)c(OC)c1 | 30
CC(C)NC(=O)NCc1cc(-c2cccc(Cl)c2)nn1C | 13
CCc1nc(N)sc1C(=O)N1CCCC(COc2cccc(C)c2)C1 (stereo unspecified) | -24.8
COc1cc(C)nc(N2CCN(C(=O)CN(C)C(C)C)CC2)n1 | 59.9
Cn1ccnc1C1CCN(S(=O)(=O)c2ccc3oc(=O)[nH]c3c2)CC1 | 59.7
CS(=O)(=O)NCCCN1CCCC1c1cccc(Br)c1 (stereo unspecified) | -5.25
Cc1c(C2N3CC4(C)CN2CC(C)(C3)C4=O)[nH]c(=O)[nH]c1=O (stereo unspecified) | 46.6

SMILES | INHIBITION [%]
CCC(CC)n1nc(C)cc1NC(=O)C1CCCO1 (stereo unspecified) | -56.4
Cn1ccc2c(C(=O)NCCCN3CCCC3)cccc21 | 55.9
COCCN1CCOCC2(CCCN(Cc3cccc(F)c3)C2)C1 (stereo unspecified) | 46.9
CN(C)CCN1C(=O)CCCC12CCCN(Cc1ccc[nH]1)C2 (stereo unspecified) | 26
CC(C)c1ccc(CN2C(=O)C3(CCNCC3)Nc3ccccc32)cc1 | 80.9
Cc1nn(-c2ncccn2)c2c1C(c1cnn(C)c1C)SCC(=O)N2 (stereo unspecified) | 27.6
CN(C)C1(CNC(=O)Cc2ccc(F)cc2)CCOCC1 | -21.8
CC(C)c1noc(CN2CCC(c3ccnn3CCO)CC2)n1 | -24.2
O=C(c1cnc(-c2ccco2)s1)N1CCOc2ncccc21 | -40.6
COc1cc2c(cc1CNCc1cccnc1OC)OC(C)C2 (stereo unspecified) | 60.2
Cc1nccn1CCCC(=O)N1CCC(N(C)c2cccnn2)CC1 | 12.7
O=C(CN1CCOC(Cn2cccn2)C1)NCCc1cccs1 (stereo unspecified) | 6.49
CN(C)Cc1noc2c1CN(C(=O)c1ccncc1)CC2 | 39.4
Cn1cncc1CN1CCC(O)(Cn2nc(-c3cccs3)oc2=O)CC1 | 38.7
CCOCC(=O)N1CCC(C2CCN(Cc3ccc(Cl)cc3)C2)CC1 (stereo unspecified) | 26.9
Cc1ncc(C(=O)NCCNc2ccncc2)s1 | -21.3
Cc1[nH]ncc1CCCNC(=O)Nc1ccc(C#N)cc1 | -70.3
NCC1[C@H]2CN(CCc3ccccc3)C[C@@H]12 (stereo partly specified) | 33.2
NCc1ccc(Oc2ccc(F)c(F)c2)cc1C(F)(F)F | 26.1
CN(CCCOc1ccccc1)Cc1nccn1C | 20.5
